Screening results (PubChem BioAssay)
This is a sample that favours compounds with a hit; in the whole collection about 2.1% have one here.
Gli-Sufu block = blocks Gli-Sufu signaling in a luciferase reporter; 340,000 compounds, 0.74% hits; Sufu-KO-LIGHT fibroblasts, Gli luciferase reporter luminescence; inhibition, % at 5 µM;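 active = inhibition above about 55%, limit read from the data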;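 also: 0% = DMSO-treated cells and 100% = wells with medium but no cells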
COUP-TFII inh = NR2F2 (human) inhibition, primary screen; P24468; HEK293T NGFI-A luciferase reporter, luminescence; inhibition, % at 8.6 µM; 370,000 compounds, 0.7% hits;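 active = inhibition above a per-plate cutoff, mean inhibition of test wells between control levels plus 3 SD, cut at about 38% in these data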;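 also: cells cotransfected with COUP-TFII expression vector driving the NGFI-A reporter; 0% = median of COUP-TF2 test wells and 100% = reporter-only cells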
Target sequence (P24468 whole entry, looked up): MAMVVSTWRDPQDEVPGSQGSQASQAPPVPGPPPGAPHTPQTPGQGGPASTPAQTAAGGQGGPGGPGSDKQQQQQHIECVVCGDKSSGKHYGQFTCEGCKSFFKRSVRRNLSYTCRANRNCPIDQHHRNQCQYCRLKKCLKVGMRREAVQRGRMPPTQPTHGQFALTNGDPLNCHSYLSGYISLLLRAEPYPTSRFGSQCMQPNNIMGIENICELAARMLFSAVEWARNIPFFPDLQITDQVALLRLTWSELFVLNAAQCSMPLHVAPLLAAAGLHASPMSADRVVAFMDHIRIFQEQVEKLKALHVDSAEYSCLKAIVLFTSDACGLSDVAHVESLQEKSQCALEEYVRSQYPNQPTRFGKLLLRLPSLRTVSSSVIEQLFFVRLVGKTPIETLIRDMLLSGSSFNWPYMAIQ
HIV Env fusion = inhibitors of HIV Env-mediated cell fusion | HeLa-JRFL Env/CEM21 cell fusion, luciferase | AID 651610 | inhibition, % at 12.3 µM | 360,000 compounds, 1.1% hits;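 active = mean replicate inhibition score of at least 50 and every replicate individually at or above 50; inconclusive = only one of the two criteria met; inactive = mean below 50 and not all replicates reaching 50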;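 also: 0% = plate neutral controls and 100% = maraviroc near 300 nM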
GalR3 antagonist = blocks the human galanin receptor 3 | O60755 | HEK293 GalR3-CNG cAMP membrane potential fluorescence; galR3 body fused to GalR1 C-terminus | inhibition, % at 3 µM | 360,000 compounds, 0.44% hits | AID 651719;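 active = inhibition above the screen-wide average plus 3 SD, cut at about 13% in these data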;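 also: forskolin and galanin both at EC90 stimulate the cells; cAMP rise reported by CNG channel membrane potential dye signal; 0% = forskolin plus galanin with DMSO and 100% = forskolin alone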
Target sequence (O60755 1-299 limits assumed): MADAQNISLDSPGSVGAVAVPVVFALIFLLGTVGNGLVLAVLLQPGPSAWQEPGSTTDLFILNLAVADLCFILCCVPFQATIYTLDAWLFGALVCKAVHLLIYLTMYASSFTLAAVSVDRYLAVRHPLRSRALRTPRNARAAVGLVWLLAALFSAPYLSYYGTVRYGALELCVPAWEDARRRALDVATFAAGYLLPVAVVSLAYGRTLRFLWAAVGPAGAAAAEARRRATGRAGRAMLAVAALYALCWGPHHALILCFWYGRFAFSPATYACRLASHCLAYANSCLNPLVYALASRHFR
aDG glyco act = alpha-DG glycosylation activation; Pro5-aDG cells, alpha-DG glycosylation AlphaScreen (IIH6); 0% Pro5, 100% B10-LARGE cell signal; activation, % at 10 µM; 360,000 compounds, 0.22% hits; AID 624168;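 active = activation of at least 8% versus controls, or a plate z-score of at least 8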;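 also: Pro5 are CHO cells carrying HIG-tagged alpha-DG that lacks glycosylation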
Gli antag conf = Gli-SUFU antagonism confirmation, single concentration; Sufu-KO-LIGHT cells, Gli luciferase reporter, luminescence; 2,500 compounds, 40% hits; inhibition, % at 5 µM; shares compounds with Gli-Sufu block; AID 602428;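 active = mean inhibition at 5 µM reaching about 45%, limit read from the data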;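 also: plate controls were DMSO-treated cells for no effect and wells lacking cells for full effect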
Gli cytotox = cytotoxic in Gli-SUFU antagonist counter-screen; cytotoxicity, % at 5 µM; 2,500 compounds, 32% hits; Sufu-KO-LIGHT cells cytotoxicity, ATP luminescence; shares compounds with Gli-Sufu block;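 active = mean cytotoxicity at 5 µM above about 25%, limit read from the data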;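 also: cells exposed to compound overnight for roughly 16 to 18 hours; plate controls were DMSO wells with cells for no effect and medium without cells for full effect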
Wnt3a counter = Wnt3a reporter inhibition counter-screen; inhibition, % at 6.25 µM; AID 651995; Wnt-LIGHT cells, Wnt3a-driven luciferase reporter, luminescence; shares compounds with Gli-Sufu block; 2,500 compounds, 20% hits;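 active = mean inhibition above about 25%, limit read from the data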
aDG glyco conf = alpha-DG glycosylation activation, confirmation | shares compounds with aDG glyco act | Pro5-aDG cells, IIH6 AlphaLISA; scaled to LARGE-overexpressing B10 cells as 100% | activation, % at 10 µM (by protocol) | 600 compounds, 17% hits;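 active = activation of at least 7% in one or more replicates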;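 also: cells exposed to compound for two days before detection; 0% = DMSO-treated Pro5 cells and 100% = DMSO-treated B10-LARGE cells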
Gal4-VP16 ctr = inhibits VP16 reporter, flagging COUP-TFII antagonist hits. shares compounds with COUP-TFII inh. HEK293 Gal4-VP16 luciferase reporter, luminescence. inhibition, % at 8.5 µM. 2,500 compounds, 25% hits. AID 687007; in the data active = inhibition above about 13%
NR2F2 inh conf = COUP-TFII (NR2F2) inhibition, confirmation assay; shares compounds with COUP-TFII inh; HEK293 NGFI-A luciferase reporter, luminescence; inhibition, % at 8.5 µM; 2,500 compounds, 45% hits; AID 687008;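 active = mean inhibition over three repeats above a set limit taken from the earlier primary screen, cut at about 38% in these data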;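 also: 100% = cells given the luciferase reporter alone without the COUP-TF2 vector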
The depositor's hits bear a star; ? = inconclusive; · = no result shown; ! = not active in a repeat; [ ] = remark or other dose.

SMILES | Gli-Sufu block | COUP-TFII inh | HIV Env fusion | GalR3 antagonist | aDG glyco act | aDG glyco conf | others
COc1ccc(CNC(=O)c2c(N)[nH]c(C(=O)c3ccccc3)c2-c2ccc3ccccc3c2)cc1OC | · | 6.9 | -7.6 | -7.1 | · | ·
CCc1ccccc1NC(=O)c1ccc([N+](=O)[O-])s1 | -6.5 | 4.5 | -0.4 | 12.3 | 12.6* | 1.4
CN(C(=O)COc1ccccc1C(=O)NCCOc1ccccc1)c1ccccc1 | 68.5* | 56.4* | 11.6 | 5.4 | -0.2 | · | Gli antag conf=65.9*;Gli cytotox=43.0*;Wnt3a counter=1.0;Gal4-VP16 ctr=-6.2;NR2F2 inh conf=25.3
CCOC(=O)C1=C[C@@H](CC)N(S(=O)(=O)c2ccc(C)cc2)[C@H]1c1ccccc1 | · | 13.6 | -0.6 | -6.8 | 1.1 | ·
COc1ccc(-c2nc(CN3CCN(c4ccccc4OC)CC3)c(C)o2)cc1 | 42.8 | -4.5 | 8.9 | -5.3 | 0.2 | ·
CCOc1ccc(S(=O)(=O)NCc2ccncc2)cc1NC(=O)c1ccccc1 | 62.5* | 59.0* | 12.9 | -4.4 | 1.4 | · | Gli antag conf=66.0*;Gli cytotox=27.6*;Wnt3a counter=0.6;Gal4-VP16 ctr=-2.3;NR2F2 inh conf=54.5*
Cc1cc(=O)[nH]c(SCC(=O)/C=C2\N(C)c3ccccc3C2(C)C)n1 | 67.5* | 42.2* | · | -13.1 | 1.1 | · | Gli antag conf=61.1*;Gli cytotox=24.7;Wnt3a counter=26.7*;Gal4-VP16 ctr=5.6;NR2F2 inh conf=9.4
CCOc1ccc(-n2c(-c3ccccc3)c[n+]3c2CCC3)cc1 | 84.6* | 55.1* | 29.5 | -3.6 | 0.1 | · | Gli antag conf=87.9*;Gli cytotox=33.0*;Wnt3a counter=41.3*;Gal4-VP16 ctr=-4.4;NR2F2 inh conf=30.5
Cc1ccc(S(=O)(=O)Nc2ccc3c(c2)CC(=O)N([C@H](C)CO)C[C@H](C)[C@H](CN(C)S(C)(=O)=O)O3)cc1 | · | · | 14.6[16.7 µM] | · | · | ·
Cc1cc(NCc2ccccn2)n2ncc(-c3ccc(Cl)cc3)c2n1 | -82.8 | -0.7 | -42.5 | -2.0 | 3.0* | 4.6*
CCOc1ccc(CCNC(=O)COC(=O)c2cc(OC)cc(OC)c2)cc1OCC | -1.5 | -7.3 | 7.5 | 3.4 | 24.1* | 1.1
CCCC(=O)Nc1ccc2c(c1)C(=O)N(C)[C@H]1CC[C@@H](CC(=O)NCCN3CCCCC3)O[C@H]1CO2 | · | · | -42.0[16.7 µM] | · | · | ·
CC(=O)N1c2ccccc2S(=O)(=O)c2c1ccc1ccccc21 | 12.4 | 0.7 | 2.6 | -5.3 | 12.7* | -0.1
O=C(NCCNc1ccnc2cc(Cl)ccc12)c1ccccc1F | 67.0* | 55.0* | 21.8 | -3.9 | 0.4 | · | Gli antag conf=49.6*;Gli cytotox=17.4;Wnt3a counter=-21.6;Gal4-VP16 ctr=-8.3;NR2F2 inh conf=36.5
CC(=O)NC1CCCc2c1cnn2-c1ccc(C(C)(C)C)cc1 (configuration not stated) | 12.7 | 14.4 | -8.6 | -4.8 | 0.0 | ·
CC1CN(C)C(C)C/C1=N\Oc1ccc([N+](=O)[O-])cc1 (configuration not stated) | 15.8 | 21.2 | -18.6 | -4.8 | -0.1 | ·
COCCN1CCC(CNCc2cn[nH]c2-c2ccc(C)c(C)c2)C1 (configuration not stated) | 2.5 | 3.7 | 0.3 | 7.2 | -0.2 | ·
O=C(COc1ccc(NS(=O)(=O)c2ccc(F)cc2)cc1)N1CCOCC1 | -2.0 | -10.8 | 2.8 | -7.1 | 11.3* | -0.9
Cc1ccc(-c2cn(-c3ccccc3)c3[n+]2CCCS3)cc1 | 83.0*! | 54.6* | 43.0 | 1.1 | 1.2 | · | Gli antag conf=87.4*;Gli cytotox=44.5*;Wnt3a counter=45.0*;Gal4-VP16 ctr=11.0;NR2F2 inh conf=39.0*!
Cc1noc(C)c1NC(=O)N(C)C[C@@H]1Oc2ccc(NC(=O)Nc3ccc(C(F)(F)F)cc3)cc2C(=O)N([C@@H](C)CO)C[C@H]1C | · | · | 7.1[16.7 µM] | · | · | ·
O=C(CN1C(=O)c2ccccc2S1(=O)=O)c1ccc(F)cc1 | 76.0* | 39.6* | ? | 0.1 | 0.1 | · | Gli antag conf=82.9*;Gli cytotox=3.8;Wnt3a counter=90.5*;Gal4-VP16 ctr=-22.7;NR2F2 inh conf=13.6
CC(C)c1ccc(-c2cc(C(=O)N3CCOCC3)c3cc(Br)ccc3n2)cc1 | 6.1 | -7.8 | · | 3.9 | 4.6* | 9.4*
COc1ccc(N2C(=O)NC3CC2(C)Oc2ccc(Cl)cc23)cc1OC (configuration not stated) | 14.6 | -13.6 | · | -6.6 | -0.2 | ·
COCCn1c(SCC#N)nnc1-c1ccc(OC)cc1 | -2.0 | -17.5 | · | -7.0 | 4.7* | 0.3
COc1ccc(-c2nc(CN3CCN(c4ncnc5ccccc45)CC3)c(C)o2)c(OC)c1 | 59.7* | 52.1* | 42.9 | -7.1 | 6.0 | · | Gli antag conf=35.0;Gli cytotox=8.9;Wnt3a counter=-3.2;Gal4-VP16 ctr=-2.7;NR2F2 inh conf=39.6*
SMILES | Gli-Sufu block | COUP-TFII inh | HIV Env fusion | GalR3 antagonist | aDG glyco act | aDG glyco conf | others
COC1=C(c2ccccc2)C(=O)c2ccccc2C1=O | -4.4 | 1.8 | -38.5 | -4.5 | 1.2 | ·
CNC[C@H]1OCCCC[C@H](C)Oc2ccc(NC(=O)c3ccccc3)cc2C(=O)N([C@H](C)CO)C[C@@H]1C | · | · | 13.2[16.7 µM] | · | · | ·
Cc1cc(NC2=CC(=O)C(=O)c3ccccc32)no1 | 0.0 | 0.9 | -16.9 | -4.5 | 13.8* | 15.8*
CC1(C)CC(N2CCCC2)=CC(=[N+]2CCCCCC2)C1 | 82.8* | 59.7* | 33.7 | 55.2* | 0.3 | · | Gli antag conf=87.9*;Gli cytotox=34.5*;Wnt3a counter=42.0*;Gal4-VP16 ctr=14.1*;NR2F2 inh conf=58.2*
O=C(OCC12CC3CC(CC(C3)C1)C2)c1ccc(NCc2cc(O)ccc2O)cc1 | 78.0* | 79.7* | -29.5 | 1.8 | -0.6 | · | Gli antag conf=68.3*;Gli cytotox=37.6*;Wnt3a counter=65.9*;Gal4-VP16 ctr=78.9*;NR2F2 inh conf=99.4*
CCOC(=O)N1CCN(c2ncnc3c2[nH]c2ccc(F)cc23)CC1 | 76.5* | 63.7* | 63.9* | 1.3 | 5.9* | · | Gli antag conf=74.8*;Gli cytotox=26.9*;Wnt3a counter=-6.5;Gal4-VP16 ctr=-1.6;NR2F2 inh conf=39.7*
Cc1cc(=O)n(-c2ccc(C(=O)O)cc2)[nH]1 | -1.8 | 14.9 | -14.7 | -1.0 | 0.1 | ·
CC(C)Oc1ccc(OCCCN2CCCCCC2)cc1 | 5.5 | 4.4 | -82.6 | -3.0 | 5.2* | 13.3*
CC(C)NC(=O)Cn1cc(C(=O)C2CC2)c2ccccc21 | -6.0 | -3.9 | -3.1 | -5.4 | 11.3* | -0.1
CCSc1nnc(SCC(=O)c2c(N)n(C)c(=O)n(C)c2=O)s1 | 14.7 | 1.7 | -14.8 | 1.0 | 4.2* | -0.9
CCCCN(C(=O)CCNC(=O)NC12CC3CC(CC(C3)C1)C2)c1c(N)n(CCC)c(=O)[nH]c1=O | -10.4 | -0.4 | -0.5 | -2.9 | 5.1* | -0.1
CC(C)COc1ccc(CSCCNC(=S)Nc2ccccc2)cc1 | 8.3 | 34.5 | · | 2.8 | 4.6* | 4.9*
CCOP(=O)(OCC)C(Nc1cccc(C(F)(F)F)c1)c1ccc(C)cc1 (configuration not stated) | 10.0 | 19.5 | · | 0.7 | 0.4 | ·
